Compound activity deposited in PubChem by National Center for Advancing Translational Sciences (NCATS).
AMA1 RON2 block = inhibitors of Plasmodium falciparum AMA1-RON2 interaction; hit rate 0.2% among 360,000; Potency, µM (series often up to 58.2 µM), for the others: at the highest dose activity change, negative = inhibition, actives largely listed as inhibitors; AlphaScreen AMA1-biotinylated RON2 peptide binding;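 further: potency means the concentration at half of the fitted maximal effect; 0% = vehicle wells and -100% = peptide control; nearly all actives have a fitted effect of over 45% in size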
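AMA1 (3D7) with his tag at 25 nM final met compounds first, then biotinylated RON2 peptide at 25 nM; detection used donor plus acceptor beads, 10 µg/mL apiece, read by AlphaScreen after 30 min at room temperature.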
SARS PLP yeast = SARS-CoV PLP inhibition in yeast | S. cerevisiae expressing SARS-CoV PLpro, growth rescue | Potency, µM (top dose mostly 32.9 µM), for the others: top-dose activity, positive = growth rescue, usual class: activators | hit rate 0.19% among 330,000; calls by dose curve; further: potency means the concentration at half of the fitted maximal effect; 0% is about no effect; nearly all actives have a fitted effect of over 55% in size
AmpC inh detg = AmpC beta-lactamase inhibition with detergent present. hit rate 0.041% among 370,000. AmpC hydrolysis of nitrocefin, absorbance 480 nm, 0.01% Triton. Potency, µM (highest dose often 114 µM), inactives show at the top dose activity change, negative = inhibition, most hits filed as inhibitors. AID 485294. P00811;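 further: potency means the concentration at half of the fitted maximal effect; 0% = no-compound wells and -100% = no-enzyme wells; nearly all actives have a fitted effect of over 25% in size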
Target sequence (P00811 whole entry, looked up): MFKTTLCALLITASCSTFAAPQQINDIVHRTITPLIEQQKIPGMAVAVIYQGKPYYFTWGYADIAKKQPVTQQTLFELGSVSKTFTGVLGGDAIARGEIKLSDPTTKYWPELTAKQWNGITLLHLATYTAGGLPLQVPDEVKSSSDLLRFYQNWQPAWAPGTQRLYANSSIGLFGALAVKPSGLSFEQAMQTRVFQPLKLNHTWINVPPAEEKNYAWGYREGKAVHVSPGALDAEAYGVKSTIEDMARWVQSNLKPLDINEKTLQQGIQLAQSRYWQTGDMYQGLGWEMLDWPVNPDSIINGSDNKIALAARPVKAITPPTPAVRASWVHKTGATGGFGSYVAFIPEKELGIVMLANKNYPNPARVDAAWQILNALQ
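20 mM phosphate pH 7.0 + 0.01% (detergent screen) or 0.0001% Triton X-100; 5.3 nM AmpC reagent; cpd preinc 15 min RT; nitrocefin (800 uM stock) to start; A480 q20 s × 4 min; Activity was normalised to no-enzyme and no-compound control wells.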
AmpC inh no detg = inhibitors of E. coli AmpC beta-lactamase without detergent. P00811. AmpC nitrocefin hydrolysis, absorbance 480 nm, 0.0001% Triton. Potency, µM (doses to about 57.1 µM), inactives show top-dose activity change, negative = inhibition, most hits filed as inhibitors. hit rate 0.52% among 330,000. AID 485341;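 further: potency means the concentration at half of the fitted maximal effect; plate controls were no compound for no effect and no enzyme for full effect; nearly all actives have a fitted effect of over 20% in size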
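20 mM phosphate pH 7.0 + 0.01% (detergent screen) or 0.0001% Triton X-100; 5.3 nM AmpC reagent; cpd preinc 15 min RT; nitrocefin (800 uM stock) to start; A480 q20 s × 4 min; Activity was normalised to no-enzyme and no-compound control wells.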
Shiga inhibitor = inhibitors of Shiga toxin in Vero cells; Vero cells, Shiga toxin protein synthesis inhibition reporter; inhibition, % at 38.7 µM; hit rate 9.2% among 290,000; in the data active means inhibition mostly above about 28%, no sharp cut-off; inactive means mostly below about 43%; further: 0% is about no effect
Cycloheximide cs = counter-screen for Shiga toxin inhibitors: cycloheximide protein synthesis inhibition | cell reporter, cycloheximide protein synthesis inhibition counterscreen | max response, % | hit rate 12% among 300,000 | AID 2314; in the data active means max response mostly above about 13%, no sharp cut-off; inactive means mostly below about 14%; further: read at 38.3 µM for the half of the compounds with a filed dose; 0% is about no effect
Starred values were filed as active, the others as inactive; ? = inconclusive; . = not tested or not shown; ! = not active in a repeat; [ ] = another dose, or the depositor's remark. This excerpt belongs to a sample that is enriched for hits. Unless noted, the call rests on the fitted dose curve; in most records, active means well fitted curve in the direction sought with a large enough effect; inconclusive means small, poorly fitted or top-dose-only effect, or another doubt; inactive means no such curve, though single readings can be large; an effect the other way counts as inactive or inconclusive.

SMILES	AMA1 RON2 block	SARS PLP yeast	AmpC inh detg	AmpC inh no detg	Shiga inhibitor	Cycloheximide cs
CCN(C(=O)COC(=O)c1cnc(C)cn1)c1c(N)n(Cc2ccccc2)c(=O)[nH]c1=O	-5%	-10%	1%	-3%	.	.
COC(=O)CNC(=O)CSc1nnc(-c2ccc(OC)cc2)n1CC(C)C	10%	3%	?	9%	-42	-9
COc1cccc2sc(Nc3nnc(-c4ccc(F)cc4)o3)nc12	42%	-11%	?	138%	39	19*
O=C(CN1CCN(c2ccccc2F)CC1)Nc1ccccc1F	6%	4%	-3%	21%	18	0
O=C(CCCc1ccccc1)c1ccccc1	110%	-15%	1%	-18%	97*	46*
Cc1ccc(O)c(C(=O)CC(=O)c2ccc(C(C)(C)C)cc2)c1	51%	1%	?	-41%	.	23*
c1cncc(CNc2ncnc3sc4c(c23)CCC4)c1	16%	4%	-6%	-23%	-8	-3
Cc1cccc(OCC(=O)NC2CCCC2)c1	-8%	-2%	-14%	1%	63	13
Cc1ccc(NC(=O)C(OC(=O)c2ccccc2Cl)c2ccccc2)cc1Cl (centres undefined)	13%	7%	-9%	-32%	12	8
CCCn1c(SCC(=O)Nc2cc(Cl)ccc2OC)n[nH]c1=O	0%	2%	4%	27%	-6	1
Fc1ccc(-c2nnc(-c3ccc(Cl)cc3Cl)o2)cc1	0%	1%	0%	-20%	43*	22*
O=C(COC(=O)CCNS(=O)(=O)c1cccs1)Nc1cc(C(F)(F)F)ccc1Cl	-11%	-2%	6%	-6%	.	.
COc1cc2[nH]c(C(=O)N3CCc4ccccc43)cc2c(OC)c1OC	-4%	-1%	5%	38%	47*	30*
CCN(c1ccccc1)S(=O)(=O)c1ccc2ccccc2c1	7%	-6%	-6%	-36%	17	2
CCN(CCn1cccn1)C(=O)c1cc(COc2ccc(F)cc2Cl)on1	0%	-1%	-7%	86%	32	11
CC(C)(C)c1ccc(/C=C2\Oc3cc(O)ccc3C2=O)cc1	0%	-11%	5%	-40%	125*	61*
CCOC(=O)c1ccc(NC(=O)CN2CCN(CCN=CC3=C(O)CC(C)(C)CC3=O)CC2)cc1	-1%	15%	?	-7%	0	-2
Cc1ccc(C)n1-c1ccc(C(=O)NN)s1	56%	-1%	-10%	-18%[11.4 µM]	26*	26*
CN(C)/C=N/c1ncc(C(=O)c2ccc(-c3ccccc3)cc2)s1	13%	-17%	2%	104%	24	19
CCOC(=O)CN1C(=O)S/C(=C/c2ccc(C)o2)C1=O	4%	-3%	-2%	-22%	46*	24*
CCN1CCN(c2ccc(NC(=O)c3ccc([N+](=O)[O-])o3)cc2Cl)CC1	-11%	13%	6%	-18%	-20	23*
COc1ccc(OC)c(NC(=O)c2cc3cccc(OC)c3oc2=O)c1	.	.	9%	.	.	.
CCN(CCNC(=O)CN(C)S(=O)(=O)c1cccc2nsnc12)c1ccccc1	-13%	-6%	-6%	35%	-9	1
Cc1nn2c(=O)cc(CSc3nc4ccccc4[nH]3)nc2s1	2%	4%	?	16%	39	22*
O=C(N/N=C/c1c[nH]c2ccccc12)c1cccs1	80%	1%	-2%	-40%	94*	45*
SMILES	AMA1 RON2 block	SARS PLP yeast	AmpC inh detg	AmpC inh no detg	Shiga inhibitor	Cycloheximide cs
O=C(O)c1ccc2c(c1)OCCCO2	5%	1%	3%	0%	-4	-3
Cc1cc2c(NCCc3ccccc3)ncnc2s1	-2%	-8%	6%	-15%	65*	25*
CC1C/C(=N\NC(=O)c2cccnc2)CC(C)(C)C1 (centres undefined)	25%	0%	0%	-14%[11.4 µM]	65	18*
COc1ccc(C(=O)c2ccsc2N)cc1	-1%	-3%	-15%	-28%	51*	28*
O=C1OCc2ccc(NC(=O)c3c(F)cccc3Cl)cc21	3%	1%	?	-11%	30	17*
CC(=NNC1=NCCN1)c1cn(C2=NCCN2)nc1C	41%	.	.	.	.	.
COc1ccc(N2CCN(CC(=O)Nc3ccc(C)cc3Br)CC2)cc1	0%	.	.	.	.	.
Cc1cc(/C=N/O)c(C)n1-c1ccc(Br)cc1	-16%	-3%	-1%	-52%	-3	6
CC(=O)c1ccc(NC(=O)CSc2nnc(-c3ccco3)o2)cc1	9%	0%	-6%	-4%	37	17*
COCCN1C=C(C(=O)OC)C(c2ccc(OC)c(OC)c2)C(C(=O)OC)=C1	9%	2%	-3%	45%	-2	-2
Cc1cc(C(=O)Nc2ccc3c(c2)OCO3)cs1	-18%	-12%	?	-18%	58*	39*
Cn1c(SCC(=O)c2ccc(F)cc2)nnc1-c1ccccc1N	-7%	-2%	-8%	-14%	123*	47*
Cc1cc(N(CCO)CCO)ccc1N=Nc1cc(F)ccc1F	?	-15%	-2%	91%	118*	41*
O=C(O)c1ccc(N=Nc2c(O)[nH]c3ccc(Br)cc23)cc1	-9%	-2%	-5%	-19%	111*	56*
COc1cc(S(=O)(=O)N2CCOCC2)ccc1NC(=O)COC(=O)C12CC3CC(CC(C3)C1)C2	12%	11%	5%	4%	31	5
O=C(NC1(C(F)(F)F)C(=O)Nc2c1c(=O)[nH]c(=O)n2CCc1ccccc1)c1ccc(Cl)cc1Cl (centres undefined)	.	.	0%	.	.	.
Cc1ccc(OCC(=O)Nc2ccccc2C(N)=O)cc1	5%	-3%	?	-17%	.	35*
Cc1cc(C)n2nc(/C(C#N)=C/c3ccccn3)c(C#N)c2n1	5%	1%	?	-6%	27	25*
Cc1ccc(N/N=C/c2ccc(N3CCOCC3)cc2)cc1C	-12%	9%	-7%	0%	136*	59*
O=C(CCc1nc2ccccc2s1)c1ccccc1	0%	-1%	-20%	-19%	4	37*
COC(=O)c1ccc(Cn2nnc3c(=O)[nH]c(C4CCCN(S(=O)(=O)c5ccccc5Cl)C4)nc32)cc1 (centres undefined)	-2%	5%	-3%	-13%	-6	-9
Cc1ccc(-c2noc(-c3ccccc3C(=O)N3CCCC3)n2)cc1	12%	-8%	?	92%	54*	35*
CC/C(=N\NC(=O)c1csc(C)c1C)c1cccs1	50%	-19%	-13%	-14%	95*	37*
CC(NC(=O)c1cccnc1)C(=O)O (centres undefined)	0%	1%	-8%	-16%	0	2
CCn1ccnc1CN(C)Cc1nc(-c2ccc(C(=O)OC)cc2)no1	36%	3%	6%	36%	16	11
